Compound activity from PubChem BioAssay.
Hits are enriched below; roughly 2.6% of the tested compounds scored in any of these assays.
eIF4H inh: inhibitors of RNA binding by human eIF4H; inhibition, % at 35 µM; 0.94% of 290,000 active; eIF4H fluorescence polarization binding assay;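 also: calls also rest on retests at 20 µM and on dose response follow-up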
A3G deaminase: inhibitors of human APOBEC3G DNA deaminase; Q9HC16; recombinant A3G, ssDNA deamination FAM/TAMRA fluorescence; inhibition, % at 20 µM; 0.28% of 330,000 active;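 active = inhibition of at least 40% at 20 µM, with no more than 30% in the related APOBEC3A deaminase screen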
Target sequence (Q9HC16 whole entry, looked up): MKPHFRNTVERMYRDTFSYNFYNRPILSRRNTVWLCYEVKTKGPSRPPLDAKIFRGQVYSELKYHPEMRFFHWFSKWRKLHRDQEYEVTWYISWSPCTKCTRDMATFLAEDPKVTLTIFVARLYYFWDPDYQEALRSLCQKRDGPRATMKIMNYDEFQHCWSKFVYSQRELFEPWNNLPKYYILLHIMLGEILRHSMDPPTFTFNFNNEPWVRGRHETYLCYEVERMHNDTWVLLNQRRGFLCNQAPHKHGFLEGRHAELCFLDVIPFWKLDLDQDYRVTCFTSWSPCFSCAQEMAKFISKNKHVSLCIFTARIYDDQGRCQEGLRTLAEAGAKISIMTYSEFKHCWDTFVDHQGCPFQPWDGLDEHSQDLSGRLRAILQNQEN
PABP FP inh: PABP-poly(A) binding inhibition. PABP-poly(A) RNA binding, fluorescence polarization. calls only at 35 µM. 1% of 290,000 active;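 also: calls also rest on retests at 20 µM and on dose response follow-up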
PHOSPHO1 block: PHOSPHO1 (human) inhibition. recombinant PHOSPHO1, absorbance phosphatase assay. inhibition, % at 13.3 µM. 1.1% of 290,000 active; in the data active = inhibition above about 60%
Target sequence (Q8TCT1 whole entry, looked up): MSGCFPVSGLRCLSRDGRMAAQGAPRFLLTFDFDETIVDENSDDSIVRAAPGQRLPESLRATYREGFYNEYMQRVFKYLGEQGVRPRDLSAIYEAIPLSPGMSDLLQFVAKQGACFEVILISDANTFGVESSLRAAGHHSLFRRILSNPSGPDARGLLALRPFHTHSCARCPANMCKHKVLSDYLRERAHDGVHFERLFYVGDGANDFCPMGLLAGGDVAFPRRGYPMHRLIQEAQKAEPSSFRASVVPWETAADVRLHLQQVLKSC
APOBEC3A inh: inhibitors of human APOBEC3A DNA deaminase; recombinant A3A, FAM/TAMRA ssDNA deamination fluorescence; 0.41% of 330,000 active; inhibition, % at 20 µM;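 active = at least 40% inhibition at 20 µM here, with at most 30% in a related deaminase screen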
PABP1 MLLE inh: inhibitors of microRNA-mediated deadenylation, human PABP1 MLLE binding; GST-MLLE / FITC-PAM2 fluorescence polarization; AID 588489; 0.36% of 360,000 active; P11940; inhibition, % at 20 µM; in the data active = inhibition above about 35%, passing the limit was not always enough
Of the large screens only hits and unclear results are named; the others gave an inactive call. Unless noted, no rule for the calls is given here.

Cc1ccc(/C=C2/Sc3ccc(C(=O)N4CCN(C)CC4)cc3NC2=O)cc1	PABP FP inh active, PABP1 MLLE inh 46
CCCOC(=O)c1cc(-c2ccc(/C=C3/C(=O)N(C)C(=O)C(C#N)=C3C)o2)ccc1Cl	none (no result: eIF4H inh, PABP FP inh, PHOSPHO1 block)
NCc1cc2c3c(c1)CCCN3CCC2	eIF4H inh 93, PABP FP inh active, PABP1 MLLE inh 36
COc1cccc(NC(=O)C2CCN(C(=O)NC3CCCCC3)CC2)c1	PHOSPHO1 block 63
Fc1ccc(-n2c(-c3ccco3)nc3nc4ccccc4nc32)cc1	eIF4H inh 86, PABP FP inh active
CCc1c(O)nc(SCc2nc3ccccc3c(=O)[nH]2)[nH]c1=O	eIF4H inh active, PABP FP inh active, PABP1 MLLE inh 39
O=C(N/N=C/c1ccccn1)c1ccc(NC(=O)c2cccc([N+](=O)[O-])c2)cc1	eIF4H inh 74.7, PABP FP inh active
O=C(O)c1ccc(Nc2nc(-c3cc4ccccc4oc3=O)cs2)cc1O	eIF4H inh 51
COc1ccc(CCNC(=O)c2sc(=S)n(C)c2N)cc1	PABP1 MLLE inh 43
COc1ccc(-c2oc(NC(=O)CCl)c(C#N)c2-c2ccc(OC)cc2)cc1	none
COc1ccccc1-n1cnnc1SCC(=O)N1CCN(S(=O)(=O)c2ccccc2)CC1	PHOSPHO1 block 87.8
COc1cc(/C=N/NC(=O)c2cccnc2)cc2c1OCO2	none
CS(=O)(=O)c1ccc2nc(NC(=O)CCNC(=O)c3ccccc3Cl)sc2c1	none (no result: eIF4H inh, PABP FP inh, PHOSPHO1 block)
COC(=O)c1cccc(-n2c(C)cc(C=O)c2C)c1	PABP FP inh inconclusive
O=C(O)/C=C/C(=O)N1CCN(S(=O)(=O)c2cc(C(F)(F)F)ccc2Cl)CC1	eIF4H inh 2.1, PABP FP inh active
O=C(CN1C(=O)/C(=C/c2ccccc2Cl)SC1=S)NC1C=CS(=O)(=O)C1 (stereo not given)	PHOSPHO1 block 75 (no result: eIF4H inh, PABP FP inh)
COc1ccccc1CNC(=O)C1CCC(CNc2c(N3CCC(C)CC3)c(=O)c2=O)CC1 (stereo not given)	none
COCCSc1ccccc1C(=O)N1CCCC(C)C1 (stereo not given)	none
COc1ccc(C(=O)NNc2ccccc2)cc1OC	PHOSPHO1 block 77
COc1cc(CNCCc2ccccc2)cc(Br)c1OCC(=O)Nc1ccccc1C	PHOSPHO1 block 66
C=CC1=CCN(S(=O)C(C)(C)C)[C@H]1CCO (stereo not given in full)	none (no result: eIF4H inh, A3G deaminase, PABP FP inh, PHOSPHO1 block, APOBEC3A inh)
NCCCCc1cn(CC(=O)N2CCNCC2)nn1	PABP FP inh active
Cc1cc(C=O)c(C)n1-c1ccc(N2CCCC2)c([N+](=O)[O-])c1	none
CC(=O)Oc1c(Br)cc(N(C(C)=O)S(=O)(=O)c2ccccc2)c2ccccc12	none
O=C(CN1CCCC1)OCCCc1ccccc1	none
C=CCn1c(N)c(C(=O)OCC)sc1=S	PABP1 MLLE inh 49
Cc1noc(C)c1C(=O)OC(C)C(=O)Nc1ccc(C(N)=O)cc1 (stereo not given)	none (no result: eIF4H inh, PABP FP inh, PHOSPHO1 block)
CCN1CCN(S(=O)(=O)c2ccc(OC)c(NC(=O)c3ccccc3F)c2)CC1	none (no result: eIF4H inh, PABP FP inh, PHOSPHO1 block)
Cc1c(CCC(=O)O)c(=O)oc2cc(OCc3ccccc3Br)ccc12	none
CCN(CC)S(=O)(=O)c1cccc(-c2n[nH]c(=S)n2/N=C/c2ccc(OC)cc2)c1	PHOSPHO1 block 83
CCSc1nnc(-c2ccc(S(=O)(=O)N3CCOCC3)cc2)n1CC1CCCO1 (stereo not given)	none
COc1cc(C(CCN2CCCC2)c2c(OC)cc(OC)c3ccc(=O)oc23)cc(OC)c1OC (stereo not given)	none
c1c2c(cc3sc(N4CCOCC4)nc13)OCO2	PHOSPHO1 block 93
CCCCN=Cc1c(C)[nH]n(-c2ccccc2)c1=S	PHOSPHO1 block 68
COc1ccc(NC(=O)c2cccc(S(=O)(=O)NCc3ccccc3)c2)cc1S(N)(=O)=O	none (no result: eIF4H inh, PABP FP inh, PHOSPHO1 block)
O=C1CC(c2ccccc2)Cc2nc(N3CCc4ccccc4C3)ncc21 (stereo not given)	PABP1 MLLE inh 56
O=C(CSc1ccccc1)N1CCCC(N2CCN(c3cccc(Cl)c3)CC2)C1 (stereo not given)	none
CCc1cccc(NC(=S)N(CCCN2CCOCC2)C(C)c2cc3cccc(OC)c3o2)c1 (stereo not given)	none
O=C1OCc2cccc([N+](=O)[O-])c21	none
O=C1c2ccccc2C(=O)N1Cc1nc2ccccc2c(=O)n1Cc1ccco1	none (no result: PABP1 MLLE inh)
O=C(CNc1cccc2ccccc12)N/N=C/c1ccc([N+](=O)[O-])o1	eIF4H inh 85, PABP FP inh active
O=C(Nc1ccc(F)cc1)C(NC1CCCCC1)c1ccccc1 (stereo not given)	eIF4H inh 2.7, PABP FP inh active
O=C(CSc1nnc(C2COc3ccccc3O2)o1)N1CCCC1 (stereo not given)	PABP1 MLLE inh 39
O=C(O)CSCC(=O)N(Cc1ccccc1)c1nc(-c2ccccc2)c(-c2ccccc2)s1	eIF4H inh 74
Cn1c(=Nc2ccccc2)sc2ccccc21	none
Cc1ccc2[nH]c(=O)c(C(c3nnnn3CC3CCCO3)N3CCc4ccccc4C3)cc2c1 (stereo not given)	PABP1 MLLE inh 78
CCCCCCC1/C(=N\NC(=O)c2ccccc2)CCC1C(=O)OC (stereo not given)	none
Clc1ccccc1CSc1nnc(-c2ccccn2)n1Cc1ccco1	none
CC1(C)OC(=O)C(=C2CCCN2)C(=O)O1	eIF4H inh active, PABP FP inh active
O=C(NC(=S)N1CCCc2ccccc21)c1ccccc1	none
O=c1[nH][nH]c(=S)n1-c1ccccc1C(F)(F)F	PHOSPHO1 block 90 (no result: A3G deaminase, APOBEC3A inh, PABP1 MLLE inh)
Cc1cc(O)c(Sc2ncn[nH]2)cc1NS(=O)(=O)c1ccc(Cl)cc1	none (no result: eIF4H inh, PABP FP inh, PHOSPHO1 block)
C/C(=N\NC(=O)c1cc(O)cc(O)c1)c1ccc(NC(=O)Cc2ccccc2)cc1	eIF4H inh 101, PABP FP inh active
O=C1OCCC1Sc1nc2cc(Cl)ccc2n1Cc1ccccc1 (stereo not given)	PHOSPHO1 block 89
O=C(NC(=S)N1CCCc2ccccc21)c1ccc(Br)cc1	PABP1 MLLE inh 47
CCC(C)NC(=O)c1ccc(Cl)c(S(=O)(=O)Nc2ccccc2N2CCOCC2)c1 (stereo not given)	none (no result: eIF4H inh, PABP FP inh, PHOSPHO1 block)
CC1(NC(=O)CCc2nc3ccccc3c(=O)[nH]2)CCS(=O)(=O)C1 (stereo not given)	none
Cc1cc(NS(=O)(=O)c2ccc(NC(=O)CSc3nc4ncc(Br)cc4[nH]3)cc2)nc(C)n1	PHOSPHO1 block 72
CCOc1ccc(CC(=O)NNC(=S)Nc2ccccc2)cc1Br	PHOSPHO1 block 87
Cc1ccc(N2CC(O)(c3cccs3)[N+]3=C2CCCC3)cc1 (stereo not given)	PHOSPHO1 block 61
CCOC(=O)C[n+]1c(C)sc2ccc(OC)cc21	PHOSPHO1 block 92
COC(=O)c1ccc(CSc2nc3ccccc3c(=O)n2-c2ccc(OC)c(OC)c2)o1	none
CCOc1ccc(-c2noc(CCC(=O)NC3CCCCC3)n2)cc1OC	none
COC(=O)Nc1sc2c(c1C(=O)NC1CC1)CCCCCC2	PHOSPHO1 block 88.0
Cc1ccc(S(=O)(=O)N2CCC3(CC2)OCCO3)cc1	none
CCC1(C)Cc2c(sc3[nH]c(=O)[nH]c(=O)c23)CS1 (stereo not given)	eIF4H inh 66.5, PABP FP inh active
